Screening results from PubChem BioAssay.
Sfp PPTase inh: qHTS Assay for Inhibitors of Bacillus subtilis Sfp phosphopantetheinyl transferase (PPTase); Potency, µM, inactives show largest response in the series, negative = inhibition, actives largely listed as inhibitors; 310,000 tested, 3.5% active; Biochemical Sfp PPTase activity, qHTS; 4'-phosphopantetheinyl transferase ffp (Bacillus subtilis), Q9F4F7;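 also: the enzyme is Sfp with the accession as filed and its product quenches rhodamine fluorescence; 0% = enzyme reaction without inhibitor and -100% = no enzyme wells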
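After 15 min at room temperature with compound, 15 nM Sfp received 5 uM rhodamine-CoA plus 12.5 uM BHQ-2-ybbR (50 mM Hepes pH 7.6, 10 mM MgCl2). Rate came from the fluorescence difference over 30 min, ex 525/em 598 nm.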
Gal4-VP16 FLuc: VP16 counterscreen qHTS for inhibitors of ROR gamma transcriptional activity; 310,000 tested, 3.5% active; Potency, µM (titrated, usually from 53.6 µM), without a hit: at the highest dose activity, negative = inhibition, hits mostly inhibitors; Drosophila S2 Gal4-VP16 UAS-luciferase, luminescence, 20 h; AID 2546, 2010;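 also: Gal4-VP16 expression switched on by copper sulfate through the metallothionein promoter; % is scaled to controls: 0 for no effect and ±100 for the full control effect; nearly all actives have a fitted effect of over 50% in size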
ClpP mod: qHTS Assay for Activators of ClpP; ATP-dependent Clp protease proteolytic subunit (Bacillus subtilis (strain 168)), P80244; purified B. subtilis ClpP, FRET peptide cleavage, 20 min; Potency, µM (titrated, usually from 57.5 µM), for the others: at the highest dose activity change, negative = active; 340,000 tested, 1.9% active; AID 651965, 2013; active = well fitted falling curve with a large enough effect; inconclusive = small, poorly fitted or top-dose-only effect; inactive = no such curve, though single readings can be large or run the other way; also: the source files actives as falling curves though it sought activators and does not explain the sign; nearly all actives have a fitted effect of over 65% in size
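FRET quenching reversal measured ClpP activation: 10 microg/mL B. subtilis ClpP at pH 8 with the FRET-FV decapeptide, read at 430 nm after 320 nm excitation. The 20-min minus 0-min signal was scaled between DMSO/no-enzyme wells and ADEP (5.8 microM final).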
RORg inh: qHTS for inhibitors of ROR gamma transcriptional activity. Drosophila S2 Gal4-RORgamma UAS-luciferase reporter, 20 h. AID 2551, 2010. Nuclear receptor ROR-gamma (Mus musculus), P51450. 310,000 tested, 5.4% active. Potency, µM (top dose mostly 53.6 µM), without a hit: at the highest dose activity change, negative = inhibition, usual class: inhibitors; also: % is scaled to controls: 0 for no effect and ±100 for the full control effect; nearly all actives have a fitted effect of over 60% in size
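In this cell-based reporter format, copper sulfate (700 uM final) drives Gal4–ROR gamma fusion expression from a metallothionein promoter in Drosophila Schneider cells; compounds preincubated 1 hr, reporter read after 20 hr at ambient temperature.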
PINK1 modulator: A Quantitative High throughput Screen to Identify Chemical Modulators of PINK1 Expression; PINK1 immunofluorescence, high-content cytometry, 24 h; Potency, µM (titrated, usually from 76.6 µM), without a hit: at the top dose activation (PINK1 increase), usual class: activators; 410,000 tested, 0.2% active; active = well fitted activation curve with a large enough effect; inconclusive = small, poorly fitted or top-dose-only effect; cell line not stated here; also: % of control where 0% means no effect; nearly all actives have a fitted effect of over 65% in size
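Fluorescence from anti-PINK1 antibody, together with nuclear and cell stains, was scanned on a laser-scanning cytometer. Before staining, stable-line cells were incubated 24 hours with compounds at 5 concentrations; primary antibody 12 h at 10 degrees C.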
Epigenetic reg: Quantitative High-Throughput Screen for Regulators of Epigenetic Control; murine LDR cells, GFP reporter derepression, 30 h; Potency, µM (doses to about 53.9 µM), without a hit: at the top dose GFP activation, most hits filed as activators; 280,000 tested, 0.2% active; AID 1865, 2009; also: % of control where 0% means no effect; nearly all actives have a fitted effect of over 60% in size
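Readout is the number of GFP-expressing murine LDR cells, counted by cytometry following washing. Cells were treated with compound for 30 h at 37 C; the stably integrated CMV-GFP locus is normally silent.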
Numbers without * were called inactive; ? = inconclusive; . = no result shown; [ ] = dose if it differs, or a comment. Rows were chosen to be rich in hits. Some 8.1% of all compounds tested hit in one or more screens of this group. Unless noted, calls follow the shape of the dose curve; as a rule, active = well fitted curve in the direction sought with a large enough effect; inconclusive = small, poorly fitted or top-dose-only effect, or another doubt; inactive = no such curve, though single readings can be large; an effect the other way counts as inactive or inconclusive. Potency is read from the fitted curve at half-maximal effect.

SMILES	Sfp PPTase inh	Gal4-VP16 FLuc	ClpP mod	RORg inh	PINK1 modulator	Epigenetic reg
COc1cc(S(=O)(=O)Nc2ccc(C)cc2)ccc1N=Cc1c(C)c(C#N)c(=O)n(C)c1O	8.1%	7.6%	.	11.5%	22.6%	?
O=C(CCc1ccccc1)NNC(=O)Nc1ccc(Br)cc1	0.3%	2.0%	0.9%	0.0%	0.2%	.
CC(/C=C/c1ccc(C)o1)=C\C(=O)O	10µM*	?	-2.3%	20µM*	11.5%	?
COCCCn1c(=O)c2sccc2n2c(CCCC(=O)Nc3ccc(F)c(F)c3)nnc12	.	.	-24.7%	.	2.2%	6.0%
O=C(CNC(=S)NC(=O)c1ccccc1)c1ccccc1	-25.7%	?	-2.0%	11.2µM*	2.7%	2.0%
CCc1nc2c(c(=O)[nH]1)C(CC)(CC)Cc1ccccc1-2	14.0%	-16.4%	-2.2%	?	7.2%	.
COc1ccc(C2/C=C\CN(CC3CC3)C(Cc3ccccc3)C(=O)N2Cc2ccc(F)cc2)cc1 (stereo unspecified)	2.6%	?	.	?	.	.
Cc1ccc(-n2nnnc2SCc2nc3sc(C)c(C)c3c(=O)[nH]2)cc1	-3.6%	?	3.55µM*	11.2µM*	?	?
COCCN(CCOC)S(=O)(=O)c1ccc(C(=O)Nc2ccc([N+](=O)[O-])cc2OC)cc1	44.7µM*	3.3%	.	-6.8%	-2.2%	-2.4%
c1cncc(OC2CCN(Cc3ccc4c(c3)CN(Cc3ccc5c(c3)OCCO5)CCO4)CC2)c1	.	.	.	.	0.6%	.
O=C(C1CCCCC1)N1CCOc2ccc(CN3CCN(Cc4ccccn4)CC3)cc2C1	.	.	.	.	0.8%	.
CCCCCCCC(=O)OCCOC(=O)CCCCCCC	15.6%	-1.7%	.	-13.4%	.	-1.6%
COc1cccc(NC(=S)N(CCCN2CCC(C)CC2)Cc2cccs2)c1	7.9%	17.9%	-2.9%	-23.3%	-1.9%	-1.4%
Cc1ccc(C)c(CN2CCCN(CC(=O)Nc3ccc(C)c(C)c3)S2(=O)=O)c1	.	.	0.4%	.	1.6%	-0.3%
Cc1o[nH]c(=O)c1CC[C@H](N)C(=O)O	79.4µM*	4.1%	.	3.9%	.	-2.7%
Cc1c(C(=O)Nc2cccc(Cl)c2)oc2ccc(S(=O)(=O)N(C)C3CCCCC3)cc12	.	.	20µM*	.	2.1%	0.0%
Nc1ccc(N2CCN(c3ccc(F)cc3)CC2)cc1	-2.7%	-20.2%	.	7.0%	-0.1%	-4.5%
CCN(C(N)=S)c1ccccc1	25.6%	-13.6%	-1.9%	11.2µM*	0.3%	1.1%
CCOC(=O)CC(CC(C)=O)C(=O)OCC (stereo unspecified)	-12.6%	0.9%	.	15.9%	.	13.3%
O=C(CN1CCC(n2nnc3ccccc32)CC1)Nc1ccc2c(c1)CCC2	12.4%	22.9%	1.4%	7.0%	-2.4%	-7.4%
COc1ccccc1N(CC(=O)Nc1ccc2c(c1)OCCO2)S(C)(=O)=O	4.2%	-1.1%	0.3%	22.6%	0.3%	-1.0%
O=S(=O)(Nc1ccc(-c2ccc(N3CCCC3)nn2)cc1)c1cccc(C(F)(F)F)c1	.	.	-2.7%	.	-0.3%	-1.7%
COCCn1c(SCC(=O)c2ccccc2)nc2cc(C(=O)NC3CCCC3)ccc2c1=O	.	.	-1.8%	.	-1.1%	2.7%
N#CC1=C2SCC(O)(c3ccccc3)N2C(=O)CC1c1cccs1 (stereo unspecified)	17.8µM*	?	0.3%	?	26.7%[38.3 µM]	1.4%
O=P(O)(O)OC1[C@H](O)[C@H](OP(=O)(O)O)C(OP(=O)(O)O)[C@H](OP(=O)(O)O)[C@H]1O (stereo partly specified)	15.5%	-0.4%[1.91 µM]	.	-17.8%[1.91 µM]	.	-0.8%[1.91 µM]
SMILES	Sfp PPTase inh	Gal4-VP16 FLuc	ClpP mod	RORg inh	PINK1 modulator	Epigenetic reg
Cc1cc(OCC(=O)N2CCOCC2)cc2oc(=O)c3ccccc3c12	-13.5%	-5.6%	7.08µM*	16.4%	-0.5%	-1.0%
COc1ccc(-c2nc3cccc(C)n3c2NCc2ccco2)cc1OC	-0.5%	29.6%	14.1µM*	?	3.9%	0.9%
COc1ccc(-n2c(C)cc(C3=NNC(=NC4CC4)SC3)c2C)cc1	-108.1%	?	.	-19.8%	31.6µM*	2.9%
Cc1ccc2[nH]c(CSc3nnc(NC(=O)COc4ccccc4F)s3)cc(=O)c2c1	.	.	-6.6%	.	4.3%	-5.2%
Cc1c2c(nc3ccccc13)CCC(C)C2 (stereo unspecified)	-5.9%	-22.9%	.	11.2µM*	-0.8%	-1.5%
CC1CC(C)CN(CCCNC(=O)c2cc3c(=O)[nH]c4ccccc4c3n2C)C1 (stereo unspecified)	8.8%	1.6%	3.7%	-0.1%	0.8%	-0.2%
COc1cccc(NC(=O)CSc2ncc3c(n2)-c2ccc(Cl)cc2N(C)S3(=O)=O)c1	.	.	-10.9%	.	2.0%	1.3%
N#Cc1c2c(c(NCc3cccnc3)n3c1nc1ccccc13)CCC2	11.9%	7.1%	31.6µM*	-16.2%	-4.0%	0.0%
COc1ccc(Nc2ccc3c(c2)=NC2(CCCCC2)[N+]=3[O-])cc1	-19.7%	11.2µM*	-4.6%	11.2µM*	-1.7%	4.9%
CCc1ccc(NC(=O)c2sc3nc(C)c(Cl)c(C)c3c2N)cc1	.	.	?	.	-0.7%	4.3%
COc1ccc(/C=C/c2ccc3ccccc3n2)cc1OC	.	.	4.3%	.	1.9%	.
COc1ccc(-c2ccc(-c3nc4c(c(=O)[nH]c(=O)n4Cc4ccccc4)n3C)o2)c([N+](=O)[O-])c1	10µM*	-36.8%	.	-3.5%[10 µM]	5.1%	-2.1%
COCCN(CCOC)S(=O)(=O)c1ccc(C(=O)Nc2nnc(CSC)o2)cc1	?	12.6µM*	-1.3%	5.01µM*	-0.7%	-2.2%
COC(=O)C1(C)CN(S(=O)(=O)c2ccc(C)cc2)c2cc(OC)ccc2C1=O (stereo unspecified)	3.9%	-0.7%	12.6µM*	5.3%	1.9%	0.0%
CCC1CN(C(=O)Nc2ccccc2C(F)(F)F)c2ccccc2O1 (stereo unspecified)	.	.	0.0%	.	0.9%	0.0%
COc1ccc(-n2nc3c(N4CCC(C(=O)NCc5cccc(F)c5)CC4)nnc(C)c3c2C)cc1	.	.	3.8%	.	0.2%	-1.9%
Cc1ccc(Nc2cc(C)c(C#N)c3nc4ccccc4n23)cc1Cl	.	.	-4.1%	.	4.1%	-2.8%
Cc1ccc(NS(=O)(=O)c2cc(C(=O)Nc3cccc([N+](=O)[O-])c3)ccc2C)cc1	16.6%	?	-3.9%	?	?	1.5%
Cc1nc2cc(NC(=O)CCS(=O)(=O)c3ccccc3)ccc2s1	-6.6%	?	-2.5%	15.8µM*	0.3%	-1.0%
